Results reported in PubChem BioAssay (NCATS).
Inconclusive results are not listed. Activity calls are given as the source filed them. Calls follow the shape of the dose curve; as a rule, active = well fitted inhibition curve with a large enough effect; inconclusive = small, poorly fitted or top-dose-only effect; inactive = flat fitted curve, though single readings scatter.

Key:
Test in all cases: qHTS profiling for inhibitors of Plasmodium falciparum proliferation (AID 504749); also: nearly all actives have a fitted effect of over 60% in size
Conditions in all cases: P. falciparum in erythrocytes, SYBR Green DNA, 72 h; series mostly up to 28.7 µM
CP262 = tested on: CP262
Method in brief: (§1)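 SYBR Green fluorescence of parasite DNA, read after lysis and overnight dark incubation, measured growth over 72 h in erythrocyte culture at 0.3% parasitemia and 2.5% hematocrit. Data normalised to DMSO and 0.29 uM artemisinin, with plate-drift correction.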

CP265 = tested on: CP265
Method in brief: as §1

CP266 = tested on: CP266
Method in brief: as §1

CP268 = tested on: CP268
Method in brief: as §1

CP269 = tested on: CP269
Method in brief: as §1

CP286 = tested on: CP286
Method in brief: as §1

CP291 = tested on: CP291
Method in brief: as §1

CP297 = tested on: CP297
Method in brief: as §1

CP305 = tested on: CP305
Method in brief: as §1

CP315 = tested on: CP315
Method in brief: as §1

CP325 = tested on: CP325
Method in brief: as §1

CP329 = tested on: CP329
Method in brief: as §1

CP335 = tested on: CP335
Method in brief: as §1

DFO2036 = tested on: DFO2036
Method in brief: as §1

DIV14 = tested on: DIV14
Method in brief: as §1

DIV17 = tested on: DIV17
Method in brief: as §1

DIV30 = tested on: DIV30
Method in brief: as §1

Dd2 = tested on: Dd2
Method in brief: as §1

ECU = tested on: ECU
Method in brief: as §1

FAB9 = tested on: FAB9
Method in brief: as §1

GB4 = tested on: GB4
Method in brief: as §1

HB3 = tested on: HB3
Method in brief: as §1

ICS = tested on: ICS
Method in brief: as §1

JCK = tested on: JCK
Method in brief: as §1

N140 = tested on: N140
Method in brief: as §1

P93_24 = tested on: P93_24
Method in brief: as §1

P94_40 = tested on: P94_40
Method in brief: as §1

PAD = tested on: PAD
Method in brief: as §1

PC15 = tested on: PC15
Method in brief: as §1

PC26 = tested on: PC26
Method in brief: as §1

PC49 = tested on: PC49
Method in brief: as §1

SC27B = tested on: SC27B
Method in brief: as §1

TAB109 = tested on: TAB109
Method in brief: as §1

TAB113 = tested on: TAB113
Method in brief: as §1

TAB165 = tested on: TAB165
Method in brief: as §1

W2 = tested on: W2
Method in brief: as §1

Measured: Potency

C[C@]12CC[C@H]3c4ccc(O)cc4CC[C@@H]3[C@H]1CC[C@@H]2OP(=O)(O)O
inactive: all assays above
